Over roughly 33,000 sequences, “E-score (-0.5 to 0.5)” has its median near -0.016; the highest 2% begin near 0.31. Only a selection was taken, and the highest values are over-represented in it overall.
Target: Cst6 (UniProt P40535)
Test: PBM E-score (8-mer binding enrichment) (E-score (-0.5 to 0.5)); higher = stronger / more preferred TF binding
Details: protein concentration: 200 nM; construct: GST-DNA-binding domain
Summary of the method: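 Masliner-normalised scans of fluorescent anti-GST signal were the basis for scoring. That signal came from GST-tagged yeast transcription factors applied at about 100-200 nM to double-stranded universal all-10-mer Agilent arrays on fresh or once-stripped slides. Each ungapped eight-base word, pooled with its reverse complement, received an E-score from the Universal PBM Analysis Suite.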

Sequence of UniProt P40535 (P40535 whole entry): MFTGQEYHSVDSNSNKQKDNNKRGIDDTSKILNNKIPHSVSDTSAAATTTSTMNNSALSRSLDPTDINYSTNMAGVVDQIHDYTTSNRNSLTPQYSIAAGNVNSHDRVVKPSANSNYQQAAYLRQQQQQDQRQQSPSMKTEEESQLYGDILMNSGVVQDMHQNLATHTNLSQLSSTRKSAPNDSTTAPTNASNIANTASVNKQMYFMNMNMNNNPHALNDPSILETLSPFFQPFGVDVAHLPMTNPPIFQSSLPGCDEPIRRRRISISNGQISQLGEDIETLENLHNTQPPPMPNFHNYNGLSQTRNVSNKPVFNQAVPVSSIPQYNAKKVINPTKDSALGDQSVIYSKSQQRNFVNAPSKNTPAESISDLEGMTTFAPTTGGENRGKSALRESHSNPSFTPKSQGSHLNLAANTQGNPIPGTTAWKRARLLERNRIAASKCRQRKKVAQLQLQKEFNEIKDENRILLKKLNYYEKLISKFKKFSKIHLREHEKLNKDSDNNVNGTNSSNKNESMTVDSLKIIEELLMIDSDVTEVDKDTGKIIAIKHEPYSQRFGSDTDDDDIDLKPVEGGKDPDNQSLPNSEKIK

Row | Sequence | PBM E-score
1 | CGATTGTA | 0.0905
2 | ACGGCACA | 0.327
3 | CTCAATGA | 0.14
4 | CCCTGAGA | -0.247
5 | TGCTGACA | 0.0293
6 | AATCCATA | 0.0862
7 | AGGTAAAT | 0.0678
8 | ACGCTCCG | -0.119
9 | ACGGCACC | 0.391
10 | AATGCCGA | 0.041
11 | CAGTCATA | 0.123
12 | CCGGTGAA | 0.0804
13 | AGGCTGCG | -0.225
14 | ACAATTAC | 0.249
15 | AATCATGG | 0.0769
16 | CTGACGAA | 0.29
17 | AGTGACAC | 0.274
18 | TACGTCCA | 0.0953
19 | ACGATGAC | 0.387
20 | GACATCAC | 0.431
21 | ATATTACC | 0.248
22 | GGGTTAAA | -0.06
23 | CCGCCGTA | 0.0871
24 | AATCATCC | 0.113
25 | CATGCATG | 0.0335
26 | AACAGAGG | -0.0721

Row | Sequence | PBM E-score
27 | ATTTCAGC | 0.00693
28 | CGTGCGGA | 0.0478
29 | GTCGTCAC | 0.425
30 | AATTGCGC | 0.309
31 | GCGTCAGA | 0.313
32 | GGATCTAA | -0.0815
33 | CCAGCTCA | -0.146
34 | AGGTCAAC | -0.0368
35 | AGACGAAA | 0.134
36 | TAGTGACA | 0.338
37 | AATCATGC | 0.0631
38 | GTGAGTTA | 0.0284
39 | GCGCCGAA | 0.132
40 | ATCACCGA | 0.212
41 | CCGATCTA | -0.27
42 | CAACATCA | 0.305
43 | TATCATAA | 0.144
44 | AATCCCTC | -0.0193
45 | AATGACAG | 0.167
46 | ATATAAAG | 0.17
47 | ATGTCACG | 0.396
48 | ATAATAAA | 0.325
49 | TATTTTAA | 0.259
50 | CGCATCCC | -0.216
51 | ACACGTCT | 0.0155
52 | ATATAATA | 0.31

Row | Sequence | PBM E-score
53 | TGACCTAA | 0.362
54 | ACAATGAG | -0.0976
55 | CCACGCAA | 0.043
56 | ACGTAAGA | 0.448
57 | CCTCATAG | 0.0666
58 | CGGGCCGA | -0.167
59 | ATGTCAGA | 0.221
60 | ACTGTCAC | 0.141
61 | CGGAAATA | 0.155
62 | AGTCCTTA | -0.0772
63 | ATAAATTG | 0.258
64 | TACGTACA | 0.336
65 | AATTTATA | 0.263
66 | GGGTGACC | -0.0338
67 | TCAGGGAA | -0.141
68 | ATGTTTCG | 0.263
69 | ACAATTAA | 0.319
70 | ACCGGATA | -0.0988
71 | CCTCACCC | 0.0853
72 | CGGATGAG | -0.135
73 | AATCACCA | 0.169
74 | GCTGATGA | 0.278
75 | GGCGTAAC | -0.0656
76 | AAACCATG | -0.0483
77 | CGCTGGAC | -0.297
78 | CATCCAGC | -0.0585

Row | Sequence | PBM E-score
79 | GCTTTAAC | 0.135
80 | AATCATCT | 0.114
81 | TGCCTAAA | 0.0602
82 | AAAGGCCA | -0.109
83 | GTCACCGA | 0.426
84 | GGTAATAA | 0.247
85 | GCAATGAC | 0.3
86 | GGAAATGA | 0.195
87 | AAGTGACC | -0.131
88 | ACGATCAA | 0.135
89 | TGACGCCA | 0.466
90 | GAACGGCC | -0.183
91 | ACAAAGAA | 0.247
92 | ATCGACCA | -0.228
93 | TGACGACA | 0.476
94 | GTAATCTA | 0.345
95 | CCTGCGCG | -0.0722
96 | AGAAAGCT | 0.0476
97 | CCAAAGCC | -0.0189
98 | GCGTCAAC | 0.335
99 | CTCTCAAG | -0.14
100 | TATGATAA | 0.251
101 | CGTCATAC | 0.481
102 | GATCATCC | -0.0712
103 | AGTATGAA | 0.0821
104 | ATGTCTGG | -0.0099

Row | Sequence | PBM E-score
105 | ATTATTTA | 0.305
106 | CTCATCAC | 0.146
107 | CACGTCCC | -0.216
108 | TCCGACGA | -0.0151
109 | TATCATGA | 0.186
110 | GGTGTCTA | 0.0529
111 | CAACCAAG | 0.0364
112 | CCGTAATA | 0.176
113 | GAGTGACA | 0.287
114 | ACGTAAAT | 0.385
115 | AACAAGAA | 0.237
116 | AGCGTCCT | -0.276
117 | AATAATAG | 0.209
118 | TCTGTCAA | 0.111
119 | GTACGTAC | 0.0996
120 | ATATGACG | 0.472
121 | CCTAGCGA | -0.296
122 | ACATGACT | -0.0377
123 | AGTCACCA | 0.0433
124 | GTCGCCCA | -0.192
125 | ACATCACT | 0.401
126 | CGTAATGC | 0.365
127 | AGTGACAT | 0.459
128 | CGAAATCA | 0.269
129 | CCGGACGC | 8e-05
130 | GCACTGCC | 0.0838

Row | Sequence | PBM E-score
131 | ATACGTCG | 0.215
132 | AAGCCGTA | 0.173
133 | CCTAGCTA | -0.162
134 | CACGTGAC | 0.148
135 | CTACGTCA | 0.493
136 | ATCCGTGA | -0.0022
137 | GGAAAACC | -0.0924
138 | CATTTATC | 0.151
139 | ATCAATGA | 0.35
140 | GAAATTGA | 0.153
141 | GAGACATA | -0.00422
142 | AAGATGAC | 0.345
143 | GCACGTAA | 0.232
144 | GTTTTAAA | 0.196
145 | GACACGCC | 0.0155
146 | TATAGTAA | 0.161
147 | ATCAAACA | 0.107
148 | AAATGACG | 0.466
149 | AAGTCTGC | -0.226
150 | GAACAAAA | 0.186
151 | AATGAAAA | 0.236
152 | CTTACGTA | 0.466
153 | ACAAGATA | 0.0758
154 | ACTTTAAT | 0.107
155 | CCTGACAC | 0.029
156 | AGCCACAG | -0.232

Row | Sequence | PBM E-score
157 | CCTCGTCC | -0.35
158 | CTTTGGGC | -0.163
159 | AAGAACAC | 0.167
160 | AGGGAAGG | -0.28
161 | GACATTGA | 0.096
162 | ACCGTCAA | 0.159
163 | CTAAAGGC | 0.0355
164 | CCGATGAC | 0.336
165 | GAACCAAA | -0.0818
166 | GCTCCGCC | -0.185
167 | AAGTCATG | 0.185
168 | ATCTGCTG | 0.0566
169 | TGATGCAA | 0.418
170 | AGCAGTGG | -0.048
171 | CGTCACAA | 0.4
172 | ATCCATGG | -0.138
173 | AGTCACAC | 0.00702
174 | AGTGATAT | 0.0988
175 | CAGGATGC | -0.125
176 | TAGTCACA | 0.0725
177 | ATGGAAAT | 0.122
178 | CGATGACG | 0.48
179 | GGATGACA | 0.287

— the supplement of paper PMC3334620
